In one experiment the test system is C33A. In words: Primary qHTS to identify gynecologic anti-cancer compounds using libraries of approved drugs and bioactive compounds (AID 1345084). Note: nearly all actives have a fitted effect of over 55% in size. Note: potency is the fitted concentration of half-maximal effect. Conditions: Gynecologic cancer cell panel viability, ATPlite luminescence, 48 h; series mostly up to 57.5 µM. The essentials: (§1)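 In this quantitative HTS, cell killing is estimated from loss of ATP-dependent luciferase light. Cells see five compound concentrations over a 48 h exposure.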
In general terms: qHTS replaces the single test concentration by a dilution series.

In a further experiment the test system is CAOV3. Described as above. The following applies: Gynecologic cancer cell panel viability, ATPlite luminescence, 48 h; series mostly up to 57.5 µM. In short, it runs like this: as §1
A further experiment deals with Es-2. The experiment is described as above. The following applies: Gynecologic cancer cell panel viability, ATPlite luminescence, 48 h; series mostly up to 57.5 µM. In short, it runs like this: as §1
Another experiment has as its system HeLa. The experiment is described as above. Conditions: Gynecologic cancer cell panel viability, ATPlite luminescence, 48 h; series mostly up to 57.5 µM. In short, it runs like this: as §1
Background: ATP-based viability assays read luminescence as a measure of living cells.

The next experiment relates to JEG-3. The experiment is described as above. Conditions: Gynecologic cancer cell panel viability, ATPlite luminescence, 48 h; series mostly up to 57.5 µM. In short, it runs like this: as §1
A further experiment deals with OV90. The experiment is described as above. The following applies: Gynecologic cancer cell panel viability, ATPlite luminescence, 48 h; series mostly up to 57.5 µM. In short, it runs like this: as §1
Another experiment has as its system PA-1. The experiment is described as above. The following applies: Gynecologic cancer cell panel viability, ATPlite luminescence, 48 h; series mostly up to 57.5 µM. In short, it runs like this: as §1
A further experiment has as its system SKOV3. The description is as above. Conditions: Gynecologic cancer cell panel viability, ATPlite luminescence, 48 h; series mostly up to 57.5 µM. In short, it runs like this: as §1
In a further experiment the test system is Tov-21-G. The experiment is described as above. The following applies: Gynecologic cancer cell panel viability, ATPlite luminescence, 48 h; series mostly up to 57.5 µM. The essentials:
as §1

The subject of the next experiment is Tov112D. The description is as above. The following applies: Gynecologic cancer cell panel viability, ATPlite luminescence, 48 h; series mostly up to 57.5 µM. In short, it runs like this:
as §1

The next experiment concerns CASKI. The experiment is described as above. Conditions: Gynecologic cancer cell panel viability, ATPlite luminescence, 48 h; series mostly up to 57.5 µM. In short, it runs like this: as §1
A further experiment concerns Hek293T. The description is as above. The following applies: Gynecologic cancer cell panel viability, ATPlite luminescence, 48 h, control line for the selectivity index; series mostly up to 57.5 µM. In short, it runs like this: as §1
Experiment [1] can be described thus: Drug repurposing screens with cells derived from glioblastoma tumor samples (AID 1345199). For activity, negative = cell killing: % is set by controls: 0 for no effect and ±100 for the full control effect. Note: nearly all actives have a fitted effect of over 40% in size. Note: potency is the fitted concentration of half-maximal effect. Conditions: GBM patient neurospheres viability, ATP luminescence, 48 h. In short, it runs like this: (§2)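 Primary testing used CD133+ neurospheres from four GBM patients, seven concentrations, 48 h exposure and ATP-based viability; confirmation added three slower-growing patient lines.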

The subject of another experiment is astro. Described as above. The following applies: viability, ATP luminescence, 48 h; series mostly up to 45.9 µM. The essentials:
as §2

Experiment [2] concerns the target Nuclear receptor subfamily 1 group I member 2 (Rattus norvegicus) (UniProt Q9R1A7). In words: qHTS assay for small molecule activators of the rat pregnane X receptor (rPXR) signaling pathway (AID 651751; call rule not given here; note: 0% is about no effect). The following applies: rPXR reporter cells, luciferase (One-Glo), 24 h.
The nature of experiment [3]: qHTS assay for small molecule activators of the human pregnane X receptor (PXR) signaling pathway (AID 720659; call rule not given here; note: 0% is about no effect).
Setting [4] is: at 20 µM (top of the series), tumour line C.
Where [5] appears, read: at 45.9 µM (top of the series), tumour line B.
The mark [6] stands for this setting: at 46.1 µM (top of the series), tumour line C.
Where [7] appears, read: at 45.9 µM (top of the series), tumour line D.
Where [8] appears, read: at 46 µM (top of the series), tumour line A.

Values joined by “and” are separate entries in the source; they are usually repeats but may differ in a detail not shown here. Identical values can stand only once. Unmarked numbers belong to inactive results. Inconclusive results are not listed. Active and inactive are the calls of the source. Unless noted, calls come from the whole dose curve; as a rule, active = well fitted curve in the direction sought with a large enough effect; inconclusive = small, poorly fitted or top-dose-only effect, or another doubt; inactive = no such curve, though single readings can be large; an effect the other way counts as inactive or inconclusive.

Nuclear receptor subfamily 1 group I member 2 (Rattus norvegicus), sequence (Q9R1A7 whole entry, looked up): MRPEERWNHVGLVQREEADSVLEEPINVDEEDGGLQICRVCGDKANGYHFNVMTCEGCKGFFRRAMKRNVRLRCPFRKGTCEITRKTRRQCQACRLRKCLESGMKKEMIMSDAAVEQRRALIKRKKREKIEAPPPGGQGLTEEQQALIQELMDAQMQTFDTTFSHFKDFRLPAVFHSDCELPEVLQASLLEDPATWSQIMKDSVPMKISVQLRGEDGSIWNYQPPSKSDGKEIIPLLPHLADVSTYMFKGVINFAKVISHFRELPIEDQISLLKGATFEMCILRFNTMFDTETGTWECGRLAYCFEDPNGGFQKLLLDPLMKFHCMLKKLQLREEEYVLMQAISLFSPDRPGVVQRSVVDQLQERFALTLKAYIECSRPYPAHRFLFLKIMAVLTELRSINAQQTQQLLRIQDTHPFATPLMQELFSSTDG

Turning to `COC(=O)Nc1nc2ccc(C(=O)C3CC3)cc2[nH]1`, the Potency is 12.6 µM (active) with C33A; 3.16 µM (active) in the experiment with Es-2; 2 µM (active) in the experiment on HeLa; 7.94 µM (active) with JEG-3; 11.2 µM (active) with OV90; 1.12 µM (active) with PA-1. Also, the Potency in the experiment on SKOV3 is 10 µM (active); in the experiment on Tov-21-G, 1.41 µM (active); in the experiment on Tov112D, 1.58 µM (active). The Potency result in the experiment with CAOV3 is “inactive”.
As to `COc1ccc(/C=C/C(=O)Nc2ccccc2C(=O)O)cc1OC`, the Potency entry in the experiment with C33A, with CASKI, in the experiment with Es-2, in the experiment on HeLa, in the experiment on Hek293T and in the experiment on PA-1 was “inactive” in each case. Besides, the Potency entry with Tov-21-G and in the experiment on Tov112D was “inactive” in each case.
In the case of `COC(=O)[C@H]1[C@H]2C[C@@H]3c4[nH]c5cc(OC)ccc5c4CCN3C[C@H]2C[C@@H](OC(=O)/C=C/c2cc(OC)c(OC)c(OC)c2)[C@@H]1OC`, the Potency entry in the experiment with C33A, in the experiment on CASKI, in the experiment with Es-2, with HeLa, in the experiment with Hek293T and in the experiment with JEG-3 was “inactive” each time. Further, the Potency entry in the experiment with OV90, in the experiment on PA-1, with SKOV3, in the experiment on Tov-21-G and with Tov112D was “inactive” throughout. For the same compound, the activity, negative = cell killing was -5.29% in [1] (setting [4]) and -21.8% in experiment [1] (at 21.2 µM (top of the series), tumour line D). The Potency in [1] (tumour line A) is 10 µM (active).
For the compound `C#C[C@]1(O)CC[C@H]2[C@@H]3CCc4cc(O)ccc4[C@H]3CC[C@@]21C`, the Potency result in the experiment with C33A, with CASKI, in the experiment on Es-2 and in the experiment on Hek293T was “inactive” in each case. Moreover, the Potency with SKOV3 was 35.5 µM (active); in [1] (tumour line A), 12.6 µM (active). Also, the activity, negative = cell killing was -15.9% in experiment [1] (setting [5]) and 2.3% in [1] (setting [6]).
Consider `Nc1ccc([N+](=O)[O-])cc1O`, for which the Potency entry with C33A, with CAOV3, in the experiment with HeLa, in the experiment on Hek293T, in the experiment on JEG-3 and with Tov-21-G was “inactive” throughout. The Potency entry in the experiment with Tov112D and with astro was “inactive” each time. Also, the Potency in the experiment with PA-1 is 4.47 µM (active). Also, in experiment [2], the max response is -5.85% and -4.85%. In experiment [3], the outcome was inactive.
For `CC1(C)[C@@H](O[C@H]2O[C@H](C(=O)O)[C@@H](O)[C@H](O)[C@H]2O[C@@H]2O[C@H](C(=O)O)[C@@H](O)[C@H](O)[C@H]2O)CC[C@]2(C)[C@H]3C(=O)C=C4[C@@H]5C[C@@](C)(C(=O)O)CC[C@]5(C)CC[C@@]4(C)[C@]3(C)CC[C@@H]12`, the Potency result in the experiment with C33A, in the experiment with CAOV3, with CASKI, in the experiment on Es-2, in the experiment with HeLa and with Hek293T was “inactive” throughout. Further, the Potency result in the experiment with JEG-3, in the experiment on OV90, in the experiment with PA-1, in the experiment with Tov-21-G and in the experiment with Tov112D was “inactive” each time. Further, the activity, negative = cell killing in [1] (setting [5]) was -9.84%; in [1] (setting [7]) it was 5.57%; in experiment [1] (setting [8]), -2.05%; in experiment [1] (setting [6]) it was 21.2%.
Turning to `C#CC1(O)CC[C@H]2[C@@H]3CCC4=CCCC[C@@H]4[C@H]3CC[C@@]21C` (some centres not stated), the Potency result in the experiment on C33A, in the experiment with CAOV3, with CASKI, in the experiment with Es-2, with HeLa and with Hek293T was “inactive” in each case. For the same compound, the Potency result with JEG-3, in the experiment with OV90, in the experiment with Tov-21-G and in the experiment with Tov112D was “inactive” in each case. For the same compound, the activity, negative = cell killing in experiment [1] (setting [4]) is -10.1%. The Potency in [1] (tumour line A) is 11.2 µM (active).
Take `NS(=O)(=O)c1ccc(-n2nc(C(F)(F)F)cc2-c2ccc(Cl)cc2)cc1`: the Potency entry in the experiment on C33A, in the experiment with CASKI, with Es-2, with HeLa, with Hek293T and with JEG-3 was “inactive” throughout. Moreover, the Potency result in the experiment with OV90, with PA-1, in the experiment with SKOV3, in the experiment on Tov-21-G and with Tov112D was “inactive” throughout.
`COc1cc(/C=C/C(=O)N2CCN(CC(=O)N3CCCC3)CC2)cc(OC)c1OC`: the Potency entry with C33A, in the experiment with CASKI, in the experiment on Es-2, in the experiment on HeLa, with Hek293T and with JEG-3 was “inactive” each time. In addition, the Potency entry in the experiment on OV90, with PA-1, with Tov-21-G, in the experiment with Tov112D and in the experiment with astro was “inactive” throughout. Further, the activity, negative = cell killing in experiment [1] (setting [5]) is -11%; in [1] (setting [7]) it was -1.45%; in experiment [1] (setting [8]), -40.7%; in experiment [1] (setting [6]) it was -18.6%.
Take `CC1(C)[C@@H](O)CC[C@]2(C)[C@H]3C(=O)C=C4[C@@H]5C[C@@](C)(C(=O)O)CC[C@]5(C)CC[C@@]4(C)[C@]3(C)CC[C@@H]12`: the Potency entry in the experiment with C33A, with CASKI, in the experiment with Es-2, with HeLa, in the experiment with Hek293T and in the experiment with JEG-3 was “inactive” each time. For the same compound, the Potency result in the experiment on OV90, in the experiment with PA-1, in the experiment on Tov-21-G, in the experiment with Tov112D and in the experiment with astro was “inactive” in each case. Moreover, the Potency in the experiment on SKOV3 was 3.16 µM (active). For the same compound, the activity, negative = cell killing is -26.1% and -10.2% in experiment [1] (setting [5]); 9.17% and -11.9% in [1] (setting [7]); -0.581% and -19.2% in experiment [1] (setting [6]).
Consider `Cc1nc2ccccc2n1Cc1ccc(Cl)cc1`, for which the Potency entry with CAOV3, with HeLa, with JEG-3, with Tov-21-G and in the experiment with Tov112D was “inactive” in each case. Further, the Potency in the experiment with OV90 was 8.91 µM (active); in the experiment on SKOV3, 3.98 µM (active); in the experiment on astro, 3.16 µM (active).
For `CN1[C@@H]2CC[C@H]1CC(OC(c1ccccc1)c1ccccc1)C2` (some centres not stated), the Potency result with C33A, in the experiment on CAOV3, in the experiment with CASKI, with Es-2, in the experiment on HeLa and in the experiment with Hek293T was “inactive” throughout. Moreover, the Potency entry with JEG-3, in the experiment with PA-1, with SKOV3, in the experiment with Tov-21-G and with Tov112D was “inactive” throughout. Besides, the activity, negative = cell killing in experiment [1] (setting [5]) is -9.62%. For the same compound, the Potency in [1] (tumour line A) is 7.08 µM (active).
For `O=c1cc(-c2ccccc2)oc2ccccc12`, the Potency with HeLa is 15.8 µM (active); with SKOV3 it was 31.6 µM (active).
For `NC(=O)C(c1ccccc1)(c1ccccc1)[C@@H]1CCN(CCc2ccc3c(c2)CCO3)C1`, the Potency result in the experiment with C33A, in the experiment with CAOV3, with CASKI, in the experiment with Es-2, in the experiment with HeLa and in the experiment on Hek293T was “inactive” each time. Further, the Potency entry in the experiment with JEG-3, with PA-1, with Tov-21-G and with Tov112D was “inactive” each time.
Consider `C[C@H](O)[C@H](O)[C@H]1CNc2nc(N)[nH]c(=O)c2N1`, for which the Potency entry in the experiment with C33A, in the experiment with CASKI, in the experiment with Es-2, with HeLa, in the experiment on Hek293T and in the experiment on JEG-3 was “inactive” in each case. In addition, the Potency entry with OV90, with PA-1, in the experiment with SKOV3, with Tov-21-G, in the experiment on Tov112D and in the experiment on astro was “inactive” throughout. For the same compound, the activity, negative = cell killing in experiment [1] (setting [5]) is -2.46%; in experiment [1] (setting [7]) it was 16.1%; in [1] (setting [8]), -18.9%; in experiment [1] (setting [6]) it was 11.1%.
As for `CC1(C)S[C@@H]2[C@H](NC(=O)[C@H](NC(=O)N3CCN(S(C)(=O)=O)C3=O)c3ccccc3)C(=O)N2[C@H]1C(=O)O`, the Potency result in the experiment on C33A, with CASKI, in the experiment on Es-2, with HeLa, with Hek293T and in the experiment on JEG-3 was “inactive” throughout. The Potency entry with OV90, in the experiment with PA-1, in the experiment on Tov-21-G and in the experiment on Tov112D was “inactive” throughout. Further, the activity, negative = cell killing in [1] (setting [5]) was -6.53%; in experiment [1] (setting [7]) it was -7.16%; in experiment [1] (setting [8]) it was -8.92%; in experiment [1] (setting [6]) it was -22.9%.

Source of the values: PubChem BioAssay (NCATS).
